Calls of active or inactive are those of the source. The calls were made as follows: active = hit-call score of the fitted dose curve at least 0.9, where 1 is the maximum; inactive = score below 0.9.
Experiments:
Details in all cases: mRNA level, 48 h; actives raise or lower the signal
[1] = read-out: Fatty Acid-Binding Protein 1 (FABP1), FABP1 (gene 2168); test: LTEA_HepaRG_FABP1: Life Technologies and Expression Analysis (LTEA) Assay for Fatty Acid-Binding Protein 1 (FABP1) using HepaRG (AID 2283494)
Procedure, shortened: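 FABP1 expression by TaqMan qRT-PCR, normalised to three housekeeping genes, in HepaRG cells after 48 h chemical treatment. Eight-point half-log series topping at 100 uM in 0.5% DMSO, duplicates; gain or loss fitted relative to vehicle.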

[2] = read-out: Cytochrome P450 4A22 (Homo sapiens) (UniProt Q5TCH4); test: LTEA_HepaRG_CYP4A22: Life Technologies and Expression Analysis (LTEA) Assay for Cytochrome P450 4A22 (CYP4A22) using HepaRG (AID 2283495)
Procedure, shortened: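 qRT-PCR of CYP4A22 mRNA (Fluidigm TaqMan, normalized to three housekeeping genes) after 48 h chemical exposure of HepaRG cells; 8-point half-log series, top 100 uM, 0.5% DMSO vehicle. Bidirectional curve fitting vs DMSO baseline.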

[3] = read-out: Cytochrome P450 7A1 (Homo sapiens) (UniProt P22680); test: LTEA_HepaRG_CYP7A1: Life Technologies and Expression Analysis (LTEA) Assay for Cytochrome P450 7A1 (CYP7A1) using HepaRG (AID 2283496)
Procedure, shortened: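 HepaRG, 48 h exposure, 8-pt half-log series from 100 uM, 0.5% DMSO vehicle, duplicates. Readout: TaqMan qRT-PCR mRNA vs three housekeeping genes; bidirectional curve fit against DMSO baseline.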

[4] = read-out: Glutathione S-Transferase (GSTA2), GSTA2 (gene 2939); test: LTEA_HepaRG_GSTA2: Life Technologies and Expression Analysis (LTEA) Assay for Glutathione S-Transferase (GSTA2) using HepaRG (AID 2283497)
Procedure, shortened: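 GSTA2 transcript levels came from Fluidigm TaqMan qRT-PCR normalized to three housekeeping genes, fitted in both directions against DMSO. HepaRG cultures received chemicals for 48 h in serum-free induction medium (0.5% DMSO), 8 half-log concentrations up to 100 uM, duplicate.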

[5] = read-out: Glutamate-cysteine ligase catalytic (GCLC), GCLC (gene 2729); test: LTEA_HepaRG_GCLC: Life Technologies and Expression Analysis (LTEA) Assay for Glutamate-cysteine ligase catalytic (GCLC) using HepaRG (AID 2283498)
Procedure, shortened: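 Expression by TaqMan qRT-PCR, normalized to three housekeeping genes (ACTB, GAPDH, POLR2A), with up- or down-regulation fitted against DMSO. HepaRG cells dosed in duplicate for 48 h with 8 half-log concentrations up to 100 uM, vehicle 0.5% DMSO.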

[6] = read-out: growth arrest and DNA damage 45 (GADD45G), GADD45G (gene 10912); test: LTEA_HepaRG_GADD45G: Life Technologies and Expression Analysis (LTEA) Assay for growth arrest and DNA damage 45 (GADD45G) using HepaRG (AID 2283499)
Procedure, shortened: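 Differentiated human HepaRG cells in serum-free induction medium were exposed for 48 h to 8 half-log concentrations up to 100 uM in 0.5% DMSO, in duplicate. GADD45G mRNA was measured by TaqMan qRT-PCR, normalised to ACTB, GAPDH and POLR2A, and fitted bidirectionally against DMSO.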

[7] = read-out: Glutamate-cysteine ligase regulatory (GCLM), GCLM (gene 2730); test: LTEA_HepaRG_GCLM: Life Technologies and Expression Analysis (LTEA) Assay for Glutamate-cysteine ligase regulatory (GCLM) using HepaRG (AID 2283500)
Procedure, shortened: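 GCLM expression quantified by qRT-PCR, normalized to three housekeeping genes, after 48 h chemical treatment of HepaRG cells in duplicate at 8 concentrations (top 100 uM, half-log steps, 0.5% DMSO). Changes fitted both directions against vehicle.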

[8] = read-out: Glutathione S-transferase M3 (GSTM3), GSTM3 (gene 2947); test: LTEA_HepaRG_GSTM3: Life Technologies and Expression Analysis (LTEA) Assay for Glutathione S-transferase M3 (GSTM3) using HepaRG (AID 2283501)
Procedure, shortened: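 Differentiated HepaRG cells in serum-free induction medium were exposed in duplicate for 48 h to 8 half-log concentrations up to 100 uM in 0.5% DMSO. GSTM3 mRNA was measured by TaqMan qRT-PCR, normalized to ACTB/GAPDH/POLR2A, and fitted bidirectionally versus DMSO.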

[9] = read-out: Heat shock 70 kDa protein 1 (HSPA1A), gene 3303; test: LTEA_HepaRG_HSPA1A: Life Technologies and Expression Analysis (LTEA) Assay for Heat shock 70 kDa protein 1 (HSPA1A) using HepaRG (AID 2283502)
Procedure, shortened: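 HSPA1A expression measured by qRT-PCR with ACTB/GAPDH/POLR2A normalization; curves fitted in both directions relative to DMSO vehicle. Exposure: 48 h in HepaRG cells, duplicate 8-point half-log series from 100 uM, 0.5% DMSO, serum-free induction medium.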

[10] = read-out: Hypoxia-inducible factor 1-alpha (Homo sapiens) (UniProt Q16665); test: LTEA_HepaRG_HIF1A: Life Technologies and Expression Analysis (LTEA) Assay for Hypoxia-inducible factor 1 (HIF1A) Trancription factor using HepaRG (AID 2283503)
Procedure, shortened: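 HIF1A transcript level read by qRT-PCR (ACTB, GAPDH, POLR2A normalization) after 48 h chemical exposure of HepaRG cultures. Eight half-log concentrations, top 100 uM, 0.5% DMSO vehicle, duplicates; bidirectional curve fit against DMSO baseline.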

[11] = read-out: 3-Hydroxy-3-Methylglutaryl-CoA Synthase 2 (HMGCS2), HMGCS2 (gene 3158); test: LTEA_HepaRG_HMGCS2: Life Technologies and Expression Analysis (LTEA) Assay for 3-Hydroxy-3-Methylglutaryl-CoA Synthase 2 (HMGCS2) using HepaRG (AID 2283504)
Procedure, shortened: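 Differentiated human HepaRG cells were exposed in duplicate for 48 h in serum-free induction medium to eight concentrations (top 100 uM, half-log steps, 0.5% DMSO). HMGCS2 mRNA was quantified by TaqMan qRT-PCR, normalised to ACTB, GAPDH and POLR2A, then fitted bidirectionally against DMSO.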

HGF (gene 3082) = test: LTEA_HepaRG_HGF: Life Technologies and Expression Analysis (LTEA) Assay for Hepatocyte Growth Facto (HGF) using HepaRG (AID 2283505)
Procedure, shortened: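 Differentiated human HepaRG cells in serum-free induction medium were exposed in duplicate for 48 h to eight concentrations (top 100 uM, half-log steps, 0.5% DMSO). HGF mRNA was quantified by qRT-PCR, normalized to ACTB, GAPDH and POLR2A.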

[12] = read-out: Insulin Like Growth Factor 1 (IGF1), IGF1 (gene 3479); test: LTEA_HepaRG_IGF1: Life Technologies and Expression Analysis (LTEA) Assay for Insulin Like Growth Factor 1 (IGF1) using HepaRG (AID 2283506)
Procedure, shortened: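 Expression measured by TaqMan qRT-PCR on a Fluidigm array, with three housekeeping genes for normalisation, after 48 h treatment of HepaRG cells. Top concentration 100 uM with half-log steps, 0.5% DMSO vehicle, bidirectional fit.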

[13] = read-out: Intercellular Adhesion Molecule 1 (ICAM1), ICAM1 (gene 3383); test: LTEA_HepaRG_ICAM1: Life Technologies and Expression Analysis (LTEA) Assay for Intercellular Adhesion Molecule 1 (ICAM1) using HepaRG (AID 2283507)
Procedure, shortened: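 Differentiated HepaRG cells in serum-free induction medium were exposed in duplicate for 48 h to eight half-log concentrations up to 100 uM in 0.5% DMSO. Transcript levels were measured by qRT-PCR normalized to ACTB, GAPDH and POLR2A; bidirectional fits relative to DMSO.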

[14] = read-out: Insulin-like growth factor-binding protein 1 (IGFBP1), IGFBP1 (gene 3484); test: LTEA_HepaRG_IGFBP1: Life Technologies and Expression Analysis (LTEA) Assay for Insulin-like growth factor-binding protein 1 (IGFBP1) using HepaRG (AID 2283508)
Procedure, shortened: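 Differentiated human HepaRG cells in serum-free induction medium were exposed in duplicate for 48 h to eight concentrations, top 100 uM with half-log dilutions, in 0.5% DMSO. Transcript levels came from qRT-PCR normalised to ACTB, GAPDH and POLR2A, fitted bidirectionally against DMSO.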

[15] = read-out: Interleukin 6 (IL6), IL6 (gene 3569); test: LTEA_HepaRG_IL6: Life Technologies and Expression Analysis (LTEA) Assay for Interleukin 6 (IL6) using HepaRG (AID 2283509)
Procedure, shortened: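 Transcript levels, normalized to three housekeeping genes, were quantified by qRT-PCR after 48 h chemical treatment of HepaRG cells. Eight-point half-log series from 100 uM in 0.5% DMSO, duplicates. Fitted both directions against DMSO baseline.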

[16] = read-out: Potassium channel subfamily K member 1 (KCNK1), KCNK1 (gene 3775); test: LTEA_HepaRG_KCNK1: Life Technologies and Expression Analysis (LTEA) Assay for Potassium channel subfamily K member 1 (KCNK1) using HepaRG (AID 2283511)
Procedure, shortened: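 KCNK1 transcript measured by TaqMan qRT-PCR against three housekeeping genes, after HepaRG cells were treated 48 h with eight half-log concentrations (top 100 uM, 0.5% DMSO). Curves fitted bidirectionally relative to vehicle.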

[17] = read-out: JUN Transcription Factor, JUN (gene 3725); test: LTEA_HepaRG_JUN: Life Technologies and Expression Analysis (LTEA) Assay for JUN Transcription Factor using HepaRG (AID 2283513)
Procedure, shortened: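 mRNA measured by TaqMan qRT-PCR after 48 h chemical exposure of HepaRG cultures; normalization to three housekeeping genes. Duplicate eight-point half-log curves from 100 uM in 0.5% DMSO; gain or loss fitted against DMSO baseline.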

[18] = read-out: Interleukin 6 Receptor (IL6R), IL6R (gene 3570); test: LTEA_HepaRG_IL6R: Life Technologies and Expression Analysis (LTEA) Assay for Interleukin 6 Receptor (IL6R) using HepaRG (AID 2283510)
Procedure, shortened: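 IL6R transcript level by qRT-PCR after 48 h chemical exposure (8-point, half-log, max 100 uM, 0.5% DMSO vehicle) of HepaRG cells in serum-free induction medium. Normalized to three housekeeping genes; curves fitted in both directions relative to DMSO.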

Measured: outcome

Hypoxia-inducible factor 1-alpha (Homo sapiens), sequence (Q16665 whole entry, looked up): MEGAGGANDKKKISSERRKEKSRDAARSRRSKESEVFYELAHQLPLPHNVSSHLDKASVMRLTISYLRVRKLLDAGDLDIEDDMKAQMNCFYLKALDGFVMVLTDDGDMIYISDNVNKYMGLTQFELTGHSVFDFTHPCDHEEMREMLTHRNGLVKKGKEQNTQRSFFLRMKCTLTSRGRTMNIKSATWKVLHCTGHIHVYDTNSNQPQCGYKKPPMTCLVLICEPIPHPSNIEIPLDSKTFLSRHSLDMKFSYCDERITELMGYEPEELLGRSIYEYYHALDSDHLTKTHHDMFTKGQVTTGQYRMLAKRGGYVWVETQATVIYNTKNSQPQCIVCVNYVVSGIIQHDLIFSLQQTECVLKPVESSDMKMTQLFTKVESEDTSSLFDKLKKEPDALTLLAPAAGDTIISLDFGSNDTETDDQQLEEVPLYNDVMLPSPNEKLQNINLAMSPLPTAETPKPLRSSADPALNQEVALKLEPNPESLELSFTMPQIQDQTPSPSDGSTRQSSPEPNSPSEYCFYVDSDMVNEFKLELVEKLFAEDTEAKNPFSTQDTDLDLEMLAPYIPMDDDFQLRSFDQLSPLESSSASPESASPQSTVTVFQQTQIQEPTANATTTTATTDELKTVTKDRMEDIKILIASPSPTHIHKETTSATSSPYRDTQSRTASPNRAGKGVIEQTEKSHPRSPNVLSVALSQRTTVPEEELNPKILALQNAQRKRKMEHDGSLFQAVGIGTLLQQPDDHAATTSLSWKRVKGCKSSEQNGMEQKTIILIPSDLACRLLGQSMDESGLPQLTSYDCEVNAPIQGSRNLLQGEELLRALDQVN

CSC(C)(C)C=NO
not listed: [18]
inactive: all other assays above

Cc1ccc([N+](=O)[O-])cc1C
inactive: all assays above

CCOC(=O)c1ccccc1C(=O)OCC
inactive: all assays above

CC(Cc1ccc(OCC(=O)O)cc1)NCC(O)c1csc(C(F)(F)F)n1 (centres undefined)
inactive: all assays above

OCC1CO1 (centres undefined)
inactive: all assays above

From PubChem BioAssay (EPA / NIEHS)
